rCAG binder: molecules binding r(CAG) RNA repeats; r(CAG) RNA repeat, TO-PRO-1 dye displacement fluorescence; inhibition, % at 3 µM; 370,000 tested, 1.3% active;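 active means inhibition above the plate cutoff, the mean of all test compounds on that plate plus 3 SD, cut at about 35% in these data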;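 further: higher means more dye released from RNA so lower well fluorescence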
ABCB6 inh MLPCN: human ABCB6 transporter inhibition. Q9NP58. fluorescence ratio to DMSO, % at 10 µM. K562-ABCB6 porphyrin accumulation, flow cytometry, 1 h; stronger effect = lower value. 360,000 tested, 0.19% active;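 active means fluorescence ratio to DMSO below 75%, the collection mean minus 3 SD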;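 further: signal is porphyrin accumulated inside mitochondria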
Target sequence (Q9NP58 whole entry, looked up): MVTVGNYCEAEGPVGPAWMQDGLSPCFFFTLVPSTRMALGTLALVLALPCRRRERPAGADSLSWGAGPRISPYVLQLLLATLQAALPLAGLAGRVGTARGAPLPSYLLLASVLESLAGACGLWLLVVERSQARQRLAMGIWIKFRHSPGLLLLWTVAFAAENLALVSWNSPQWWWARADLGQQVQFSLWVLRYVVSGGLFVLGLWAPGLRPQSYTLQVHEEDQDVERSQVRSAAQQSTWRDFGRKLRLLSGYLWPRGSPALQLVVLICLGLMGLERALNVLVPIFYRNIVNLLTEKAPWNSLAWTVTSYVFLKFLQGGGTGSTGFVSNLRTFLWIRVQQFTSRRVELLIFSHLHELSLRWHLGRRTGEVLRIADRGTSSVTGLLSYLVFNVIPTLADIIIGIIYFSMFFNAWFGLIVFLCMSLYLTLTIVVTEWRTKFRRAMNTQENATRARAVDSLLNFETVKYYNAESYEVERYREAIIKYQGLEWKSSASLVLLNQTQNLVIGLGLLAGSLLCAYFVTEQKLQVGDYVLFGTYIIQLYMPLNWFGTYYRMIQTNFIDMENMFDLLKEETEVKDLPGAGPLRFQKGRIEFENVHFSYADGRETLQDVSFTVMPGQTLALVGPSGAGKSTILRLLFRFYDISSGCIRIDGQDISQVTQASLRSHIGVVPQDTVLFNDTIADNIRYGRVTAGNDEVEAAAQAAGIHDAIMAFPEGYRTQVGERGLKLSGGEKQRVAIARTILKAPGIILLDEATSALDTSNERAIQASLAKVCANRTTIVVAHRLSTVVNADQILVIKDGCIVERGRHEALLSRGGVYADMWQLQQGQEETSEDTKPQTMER
PG9 binder: binds the HIV-1 gp120 antibody PG9; 360,000 tested, 0.43% active; TR-FRET gp120-PG9 antibody binding; AID 624416; inhibition, % at 6.7 µM; in the data active means inhibition above about 8.5%
Granule exo inh: blocks lytic granule exocytosis | TALL-104 LAMP-1 surface exposure, flow cytometry; cells stimulated with thapsigargin and PMA | inhibition, % at 10 µM | 360,000 tested, 0.66% active;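 active means inhibition above about 55%, limit read from the data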
Granule exo CP1: blocks lytic granule exocytosis; shares compounds with Granule exo inh; TALL-104 cells, LAMP-1 externalization, flow cytometry; stimulated with PMA plus thapsigargin; inhibition, % at 10 µM; 1,500 tested, 11% active; AID 651954; in the data active means inhibition above about 60%
Of the large screens only hits and unclear results are named; the others gave an inactive call (follow-up assays come after a bar, where shown). Shown are actives, neighbours in structure and some others; about 2.5% of the full set was active somewhere.

Nc1ccc(-c2nc3ccc(N)cc3o2)cc1	Granule exo inh 63.2 | Granule exo CP1 inactive
CCOc1ccc2c(c1)C(C)=CC(C)(C)N2S(=O)(=O)c1ccc(NC(C)=O)cc1	Granule exo inh 69.0 | Granule exo CP1 inactive
COc1ccc(C(C(=O)NC2CCCCC2)n2c(=O)c(-c3ccco3)nc3ccccc32)cc1 (configuration not stated)	none (no result: ABCB6 inh MLPCN)
Cc1cc(C(F)(F)F)nc(SCC(=O)Nc2c(C)n(C)n(-c3ccccc3)c2=O)n1	none
Cc1ccc(-c2csc3ncn(-n4c(C)ccc4C)c(=O)c23)o1	Granule exo inh 55.6 | Granule exo CP1 inactive
Cc1ccc(-c2cc(C(=O)Nc3ccccc3C)c3ccccc3n2)o1	Granule exo inh 82.5 | Granule exo CP1 inactive
COc1ccc(CCNCc2cc(C)n(-c3ccc(OC)cc3)c2C)cc1	Granule exo inh 61.1 | Granule exo CP1 inactive
Cc1cccc(S(=O)(=O)Nc2ccc(S(=O)(=O)Nc3nccs3)cc2)c1	Granule exo inh 60.9 | Granule exo CP1 inactive
O=[N+]([O-])c1ccc(NN=Cc2ccccc2O)nc1	none
COc1cccc(CNC(=O)C2CCN(S(=O)(=O)c3ccc(Br)s3)CC2)c1	Granule exo inh 62.9 | Granule exo CP1 inactive
Cc1ccc2nc(-c3ccc(NC(=O)Cc4cccs4)cc3)[nH]c2c1	Granule exo inh 68.0 | Granule exo CP1 inactive
O=C(O)c1[nH]c2ccccc2c1-c1ccccc1	none
CN1c2ccccc2C(O)=C(C(=O)Nc2ccccc2)S1(=O)=O	none
O=C(Nc1ccccc1Cl)c1sccc1-c1ccccc1	Granule exo inh 80.8 | Granule exo CP1 inactive
CCOc1ccccc1CNC(=O)C1CCCN(c2nnc(C)c3c(C)n(-c4ccccc4)nc23)C1 (configuration not stated)	Granule exo inh 72.5 | Granule exo CP1 inactive
O=Cc1cccn1-c1ncc(Br)cn1	none
Clc1cccc(Cc2c(-c3ccco3)nc3c4ccccc4ccn23)c1	Granule exo inh 96.5 | Granule exo CP1 inactive
Cc1cccn2c(=O)c3cc(C(=O)NC4CCCC4)c(=N)n(CCc4ccccc4)c3nc12	Granule exo inh 68.7 | Granule exo CP1 inactive
COc1ccccc1CCC(=O)NCCCn1ccc2ccccc21	Granule exo inh 72 | Granule exo CP1 inactive
Cc1ccccc1CN1CCc2cc([N+](=O)[O-])ccc21	Granule exo inh 114.7 | Granule exo CP1 inactive
CC(=O)N1CCN(S(=O)(=O)c2cccc(C(=O)NCCC3=CCCCC3)c2)CC1	Granule exo inh 66.8 | Granule exo CP1 inactive
O=c1c2ccc(F)cc2sn1-c1ccccc1	Granule exo inh 71 | Granule exo CP1 100
O=C([C@@H]1C[C@H]1c1ccccc1)N1CCC(Oc2cccnc2)CC1	none (no result: ABCB6 inh MLPCN, PG9 binder, Granule exo inh)
COC(=O)[C@]12C[C@H](CC(=O)N3CCN(C(=O)C4CC4)CC3)C(=O)N(Cc3cccc4ccccc34)C1=C[C@H](COCc1ccccc1)O[C@@H]2C	none (no result: ABCB6 inh MLPCN, PG9 binder, Granule exo inh)
CCCCN(C)Cc1c(C)[nH]c2ccccc2c1=O	Granule exo inh 71.3 | Granule exo CP1 inactive
COc1ccc(OC)c(Nc2nc(-c3ccncc3)nc3ccccc23)c1	Granule exo inh 83.2 | Granule exo CP1 inactive
CC(C)OCCCNC1=C(Cl)C(=O)c2ccccc2C1=O	none
O=C(Nc1ccc(Cl)cc1)N1CCCC(Cn2cccc2)C1 (configuration not stated)	none
COC(=O)C1CN(Cc2ccc(OC)cc2)CCS(=O)(=O)N1Cc1cn(CCOC(C)=O)nn1 (configuration not stated)	none (no result: ABCB6 inh MLPCN, PG9 binder, Granule exo inh)
COc1ccc(-c2cc([C@H]3[C@H]4C=CC[C@@H](C)[C@@H]4C(=O)N3Cc3ccccc3)ccc2F)cc1	Granule exo inh 57.3 | Granule exo CP1 inactive
CCOc1ccc(NC(=O)c2ccc(F)cc2F)cc1	Granule exo inh 62.1 | Granule exo CP1 inactive
CCOc1cccc(CN(CC)CC2CCCN(CCc3cccc(OC)c3)C2)c1O (configuration not stated)	Granule exo inh 85 | Granule exo CP1 inactive
COc1cc(/C=C/C(=O)c2ccc(NS(=O)(=O)c3ccc(C)cc3)cc2)ccc1OC(F)F	none
COC(=O)C1=C(C)N(Cc2cccc(C(F)(F)F)c2)C(=NCc2cc(OC)c(OC)c(OC)c2)NC1c1cccc(C(F)(F)F)c1 (configuration not stated)	none (no result: ABCB6 inh MLPCN, Granule exo inh)
O=C(/C=C(\Nc1cccc(F)c1)c1ccccc1)c1ccccc1	none (no result: ABCB6 inh MLPCN, Granule exo inh)
CN(CCC#N)C(=O)CSc1nc2scc(-c3ccccc3)c2c(=O)[nH]1	none
NC(=O)c1ccsc1NC(=O)CS(=O)(=O)c1ccc(F)cc1	none
Cc1cccc(NC(=O)C(=O)NNC(=O)c2ccc(C(C)(C)C)cc2)c1	none
O=c1c2c3c(sc2nc(N2CCNCC2)n1CCc1ccccc1)CCCCC3	Granule exo inh 59.6 | Granule exo CP1 inactive
O=C(NCc1ccccc1)[C@@H]1CCCN1C(=O)[C@H]1CCCN1C(=O)c1ccc(F)c(C(F)(F)F)c1	none (no result: ABCB6 inh MLPCN, Granule exo inh)
O=C(c1cn(-c2ccccc2)nc1-c1cccnc1)N1CCCC(C(F)(F)F)C1 (configuration not stated)	none
COc1cc(/C=C2\SC(=S)N(NS(=O)(=O)c3ccccc3)C2=O)ccc1O	none
Cc1cccc(Oc2sc(C(=O)c3ccccc3)c(N)c2C#N)c1C	Granule exo inh 65.6 | Granule exo CP1 inactive
Cc1cccc(NC(=O)NNC(=O)c2ccc(C)c([N+](=O)[O-])c2)c1	none
CCCN(CC(=O)Nc1ccccc1OC)C(C)C(=O)NC(C)CCc1ccccc1 (configuration not stated)	Granule exo inh 69.7 | Granule exo CP1 inactive
COc1ccc(C(=O)N/C(=C\c2ccccc2)C(=O)Nc2ccc(C(=O)O)cc2)cc1	none
COc1ccc(C(=O)OCC(=O)NC(=O)NC(C)C)cc1OC	none
CCCN(c1ccccc1F)S(=O)(=O)c1cc(-c2cc(C)no2)ccc1OC	Granule exo inh 89.4 | Granule exo CP1 inactive
CN(CC(=O)NCCCc1ccccc1)Cc1ccc(Br)cc1	none
Cn1c(/C=C/c2ccccc2)nc2ccccc2c1=O	none
C[C@@H](C(=O)OCn1nnc2ccccc2c1=O)N1C(=O)C2CCCCC2C1=O (some centres not stated)	none
Cc1nc(SCc2nc3ccc([N+](=O)[O-])cc3[nH]2)c2oc3ccccc3c2n1	Granule exo inh 93 | Granule exo CP1 inactive
COc1ccccc1-n1c(=O)c(C#N)c(-c2ccc([N+](=O)[O-])cc2)c2cc(C(=O)c3cc(F)ccc3O)cnc21	none
Cc1oc(-c2ccc(Cl)cc2)nc1CS(=O)CC(=O)NCCN1CCCC1 (configuration not stated)	Granule exo inh 56 | Granule exo CP1 inactive
O=C(CSc1nc2ccccc2[nH]1)Nc1cc(C(F)(F)F)ccc1N1CCOCC1	Granule exo inh 62.4 | Granule exo CP1 inactive
S=C(Nc1ccccc1Cl)NC1CC2CCCC(C1)N2C1CC1 (configuration not stated)	Granule exo inh 87.1 | Granule exo CP1 inactive
COc1ccc(CCNC(=O)C2CC3Cn4c(nc5cc(Cl)c(Cl)cc54)C3N2C)cc1 (configuration not stated)	Granule exo inh 83.3 | Granule exo CP1 inactive
NCCCCc1ccc2ccc3cccc4ccc1c2c34	none
